# Experimental data: PubChem BioAssay (NCI)
# About 83,000 compounds went through this panel and 20% of them were active in at least one assay; those are over-represented in the sample as a whole.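 Growth was measured after 48 h exposure to one concentration of compound in 96-well plates. Values under 10 count as active.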 A number with no mark means an inactive call. Activity calls are given as the source filed them.
# Experiments:
# Assay in all cases: NCI-60 one-dose screen, 48 h (100 = growth as untreated, 0 = no growth, -100 = all killed)
# Details in all cases: 10 µM unless noted
# T-47D breast = tested on: T-47D breast
# BT-549 breast = tested on: BT-549 breast
# MDA-MB-435 melanoma = tested on: MDA-MB-435 melanoma
# SW-620 colon = tested on: SW-620 colon
# MCF7 breast = tested on: MCF7 breast
# HCT-116 colon = tested on: HCT-116 colon
# HCC-2998 colon = tested on: HCC-2998 colon
# KM12 colon = tested on: KM12 colon
SMILES,growth (T-47D breast),growth (BT-549 breast),growth (MDA-MB-435 melanoma),growth (SW-620 colon),growth (MCF7 breast),growth (HCT-116 colon),growth (HCC-2998 colon),growth (KM12 colon)
CC1(C)C(=O)/C(=C\c2cccnc2)C[C@]2(C)[C@H]3CC[C@@H]4[C@H]5[C@H](C(=O)/C=C/c6cccnc6)CC[C@]5(C(=O)O)CC[C@@]4(C)[C@]3(C)CC[C@@H]12,-10% [100 µM] (active),-32.2% [100 µM] (active),-78.2% [100 µM] (active),-21.8% [100 µM] (active),-41.9% [100 µM] (active),-56.7% [100 µM] (active),-76.4% [100 µM] (active),-82.1% [100 µM] (active)
C#C[C@]1(O)CC[C@H]2[C@@H]3CC=C4c5nc(Nc6ccc(OC)cc6OC)sc5CC[C@]4(C)[C@H]3CC[C@@]21C,22.3%,-16.7% (active),-4.22% (active),-12.8% (active),4.51% (active),-21.1% (active),29.8%,-50.4% (active)
CO[C@H]1CC[C@@]2(C)C(=CC[C@H]3[C@@H]4C[C@H](O)C[C@@]4(C)CC[C@@H]32)C1,54%,79.5%,-16.9% (active),28.8%,25.7%,29.2%,68.4%,35.7%
C[C@H]1[C@H](C)CC[C@]2(C(=O)N3CCN(C)CC3)CC[C@]3(C)C(=CC[C@@H]4[C@@]5(C)C/C(=C/c6ccco6)C(=O)C(C)(C)[C@@H]5CC[C@]43C)[C@H]12,20.3% [100 µM],50.8% [100 µM],42.6% [100 µM],39.9% [100 µM],23.9% [100 µM],19% [100 µM],38.2% [100 µM],35.7% [100 µM]
O=C1Cc2c(sc3c(F)cccc23)C(c2ccccc2[N+](=O)[O-])N1 (stereo unspecified),78.6%,99.6%,108%,79.3%,81.4%,85.9%,119%,100%
Cn1c(=O)c(C#N)c(-c2ccco2)n2c(S(=O)(=O)Cc3ccccc3)nnc12,90.6%,73.7%,83%,99.5%,74.9%,75.8%,102%,93.7%
CCN(CC)c1ccc2cc(NC(=O)OCCNC(=O)CCNC(=O)[C@H](CC(C)C)NC(=O)C(C)(C)NC(=O)C(C)(C)NC(=O)[C@H](CC(C)C)NC(=O)CCNC(=O)C(C)(C)NC(=O)[C@H](CC(C)C)NC(=O)CCNC(=O)[C@@](C)(CC)NC(=O)[C@H](C)NC(=O)CCNC(=O)C(C)(C)NC(=O)[C@H](C)NC(=O)[C@@H]3CCCN3C(=O)[C@@](C)(CC)NC(=O)[C@H](Cc3ccccc3)NC(=O)C3CCCN3C(=O)C(C)(C)NC(=O)C3CCCN3C(=O)C(C)(C)NC(C)=O)c(=O)oc2c1 (stereo partly specified),-71.4% (active),-93.3% (active),-76.2% (active),-77.4% (active),-88.2% (active),-91.2% (active),-94.2% (active),-98.5% (active)
C=C(C)[C@@H]1CC[C@]2(C(=O)OC)CC[C@]3(C)[C@H](CC[C@@H]4[C@@]5(C)CC/C(=N\OCCC(=NCCC#N)NOCCC#N)C(C)(C)[C@@H]5CC[C@]43C)[C@@H]12,15.1% [100 µM],4.4% [100 µM] (active),14.6% [100 µM],22% [100 µM],12.4% [100 µM],4.16% [100 µM] (active),26.9% [100 µM],10.9% [100 µM]
C[C@H]1[C@H](C)CC[C@]2(COC(=O)CCC(=O)O)CC[C@]3(C)C(=CC[C@@H]4[C@@]5(C)CCCNC(C)(C)[C@@H]5CC[C@]43C)[C@H]12,36.7% [100 µM],64% [100 µM],79.6% [100 µM],87.7% [100 µM],54.9% [100 µM],40.5% [100 µM],71.9% [100 µM],78% [100 µM]
C=C(C)[C@@H]1CC[C@]2(C(N)=O)CC[C@]3(C)[C@H](CC[C@@H]4[C@@]5(C)CC[C@H](O)C(C)(C)[C@@H]5CC[C@]43C)[C@@H]12,-24.8% [100 µM] (active),-21.6% [100 µM] (active),-4.44% [100 µM] (active),-4.49% [100 µM] (active),-12.5% [100 µM] (active),-24.8% [100 µM] (active),-39% [100 µM] (active),-63.5% [100 µM] (active)
N#Cc1c(N2CCOCC2)nc(=S)[nH]c1-c1ccco1,18.9%,60.4%,86.3%,83.8%,26.7%,82.4%,-21% (active),65.3%
Cc1ccc(C2=C/C(=C/c3ccc(Br)cc3)C(=O)N2CCc2ccc(S(N)(=O)=O)cc2)cc1,75.9%,98.1%,101%,103%,88.5%,95.2%,105%,100%
